# “And” between values parts separate entries of the source, which are not always exact repeats. Equal values may be shown once. Results filed as inconclusive are left out. Entries that show only a call come without a potency. A structure can be active in one record and inactive in another. The source made the active and inactive calls. Unless noted, calls follow the shape of the dose curve; as a rule, active = well fitted curve in the direction sought with a large enough effect in the repeat runs; inconclusive = weak or mixed curves; inactive = no such curve, though single readings can be large; an effect the other way counts as inactive or inconclusive.
# Columns and labels:
# [1] = qHTS assay to identify small molecule agonists of the hypoxia (HIF-1) signaling pathway - cell viability counter screen (AID 1224844; calls by dose curve; also: nearly all actives have a fitted effect of over 50% in size; also: potency is read from the fitted curve at half-maximal effect)
# Method in brief: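 Multiplexed with the HRE beta-lactamase assay, this viability read used CellTiter-Glo luminescence (30 min, RT) on HRE-bla ME-180 cells treated 17 hrs with compounds in 0.5% dialyzed FBS medium.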
# [2] = qHTS assay to identify small molecule agonists of H2AX (AID 1224845; active = well fitted activation curve with a large enough effect in the signal ratio in the repeat runs, not every such curve was filed as active; the % refers to the signal ratio)
# Method in brief: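 Wild-type CHO-K1 cells plated overnight, then exposed 3 hr at 37C to compounds at 15 concentrations (0.76% DMSO). Lysed, then HTRF anti-pH2AX(S139)-cryptate/anti-H2AX-d2 detection after 24 hr at room temperature; emissions 665 and 620 nm.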
# [3] = qHTS assay to identify small molecule agonists of the hypoxia (HIF-1) signaling pathway (AID 1224846; active = well fitted activation curve with a large enough effect in the signal ratio in the repeat runs, not every such curve was filed as active; the % refers to the signal ratio)
# Method in brief: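 Hypoxia-pathway activation was scored as increased beta-lactamase from an HRE-controlled reporter in ME-180 cells; plated at 2,000 cells per well with 0.5% dialyzed FBS, they were exposed 17 hrs to compounds and then given CCF4-AM.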
# [4] = qHTS assay to identify small molecule agonists of H2AX - cell viability counter screen (AID 1224847; calls by dose curve; also: nearly all actives have a fitted effect of over 30% in size; also: potency is read from the fitted curve at half-maximal effect)
# Method in brief: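 We seed wild-type CHO-K1 cells overnight, treat them for 3 hr at 37C with compounds in 15-concentration series, and quantify remaining viability by CellTiter-Glo luminescence.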
# [5] = qHTS assay to identify small molecule antagonists of the estrogen related receptor (ERR) signaling pathway from Tox21 library (AID 1224848); also: nearly all actives have a fitted effect of over 50% in size
# Method in brief: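 Cells: ERR line, 2,000/well; 6 h preincubation 37 C/5% CO2. Cpd in DMSO via pin tool; 18 h, 37 C. ONE-Glo, 30 min RT, luminescence.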
# [6] = qHTS assay to identify small molecule agonists of the estrogen related receptor (ERR) signaling pathway from Tox21 library (AID 1224849; calls by dose curve; also: nearly all actives have a fitted effect of over 15% in size); conditions: ERR reporter cell line, ONE-Glo luciferase, 18 h
# Method in brief: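 Six hours post-seeding at 37 C/5% CO2, ERR cells receive DMSO-solubilised compounds; after 18 h at 37 C, ONE-Glo reagent is applied and luminescence recorded.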
# [7] = qHTS RealTime-Glo MT Cell Viability Assay in HepG2 cells - 24 hour (AID 1224867); also: nearly all actives have a fitted effect of over 50% in size; also: potency is read from the fitted curve at half-maximal effect
# Method in brief: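 Real-time, nonlytic viability: 600 HepG2 cells/well mixed with NanoLuc enzyme plus prosubstrate; 5 h settle, compound (DMSO) added by pintool; luminescence monitored over 40 h at 37 C.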
# [8] = qHTS RealTime-Glo MT Cell Viability Assay in HEK293 cells - 32 hour (AID 1224868); also: nearly all actives have a fitted effect of over 50% in size; also: potency is read from the fitted curve at half-maximal effect
# Method in brief: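 Cells + reagent dispensed (600 cells/well, HEK293) → 5 h at 37 C/5% CO2 → 23 nL compound in DMSO pinned → 40 h at 37 C → luminescence read at 0, 8, 16, 24, 32, 40 h.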
# [9] = A CellTox Green Cytotoxicity Assay to monitor cytotoxicity in HEK293 cells - 0 hour (AID 1224869); also: nearly all actives have a fitted effect of over 50% in size; also: potency is read from the fitted curve at half-maximal effect
# Method in brief: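 Seeding of HEK293 cells together with cytotoxicity dye preceded a 5 h incubation at 37 C/5% CO2. Test compounds in DMSO were then added and fluorescence monitored across 40 h.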
# [10] = qHTS RealTime-Glo MT Cell Viability Assay in HepG2 cells - 40 hour (AID 1224870); also: nearly all actives have a fitted effect of over 50% in size; also: potency is read from the fitted curve at half-maximal effect
# Method in brief: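 HepG2 cells mixed with RealTime-Glo MT reagents (NanoLuc plus cell-permeant prosubstrate) were seeded at 600 cells/well, incubated 5 h at 37 C/5% CO2, then pinned with compounds in DMSO; nonlytic luminescence tracked viability during 40 h treatment.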
Structure (SMILES),Potency [1],Potency [2],outcome [3],Potency [4],Potency [5],"activity change, positive = activation ([6]; at 42.5 µM (top of the series))","activity change, positive = activation ([6]; at 92.4 µM (top of the series))",Potency [7],Potency [8],Potency [9],Potency [10]
OCCOc1ccccc1,inactive,inactive,inactive,inactive,inactive,7.59% (inactive),-33.2% (inactive) and 4.84% (inactive),inactive,inactive,inactive,inactive
CC(=O)O,inactive,inactive,inactive,inactive,,,,inactive,inactive,inactive,inactive
CCCC[N+]1(C)CCCCC1,inactive,inactive,inactive,inactive,,,,inactive and 48.8 µM (active),inactive,inactive,inactive and 30.8 µM (active)
Cc1cc(Cl)ccc1N,inactive,inactive,inactive,inactive,,,,inactive,inactive,inactive and 38.9 µM (active),inactive
O=C(O)C(Cl)(Cl)Cl,inactive,inactive,inactive,inactive,,,,inactive,inactive,inactive,inactive
CCCC[n+]1cccc(C)c1,inactive,inactive,inactive,inactive,,,,inactive,inactive,inactive,inactive and 49.6 µM (active)
CCCn1cc[n+](C)c1,inactive,inactive,inactive,inactive,,,,inactive,inactive,inactive,49.4 µM (active) and inactive
Nc1ccc(Cl)cc1,inactive,inactive,inactive,inactive,,,,inactive,inactive,inactive,inactive
CC(Cl)(Cl)C(=O)O,inactive,inactive,inactive,inactive,,,,inactive,inactive,inactive,inactive
COc1ccccc1N,inactive,inactive,inactive,inactive,inactive,,8.48% (inactive) and 0.539% (inactive) and 1.9% (inactive),inactive,inactive,inactive,inactive
CCCCCCCCn1cc[n+](C)c1,inactive,inactive,inactive,56.3 µM (active) and 80 µM (active) and 90.5 µM (active),,,,inactive,3.86 µM (active) and 3.12 µM (active) and 3.93 µM (active),inactive,inactive
CCn1cc[n+](C)c1C,inactive,inactive,inactive,inactive,,,,inactive,inactive,inactive,inactive
O=C(O)CCl,inactive,inactive,inactive,inactive,inactive,,5.04% (inactive) and -0.191% (inactive) and -5.49% (inactive),inactive,inactive,inactive,inactive
O=[N+]([O-])c1ccccc1O,inactive,inactive,inactive,inactive,inactive,,2.74% (inactive) and 26.9% (inactive) and 8.3% (inactive),inactive,inactive,inactive,inactive
CCCC[n+]1ccc(C)cc1,inactive and 38.7 µM (active),inactive,inactive,inactive and 89.3 µM (active),,,,inactive,inactive,inactive,inactive
CCCC[n+]1ccccc1,inactive,inactive,inactive,inactive,,,,inactive,inactive,inactive,inactive
CC[N+](CC)(CC)CC,inactive,inactive,inactive,inactive,,,,inactive,inactive,inactive,inactive
CCNc1nc(Cl)nc(NCC)n1,55.2 µM (active) and inactive,inactive,inactive,inactive,inactive,-12% (inactive),-3.33% (inactive) and -18.8% (inactive),inactive,inactive,inactive,inactive
O=C(O)c1nc(Cl)ccc1Cl,inactive,inactive,inactive,inactive,,,,inactive,inactive,inactive,inactive
CCCC[n+]1ccccc1C,inactive,inactive,inactive,inactive,,,,inactive,inactive,inactive,inactive
CCC[N+]1(C)CCCCC1,inactive,inactive,inactive,inactive,,,,inactive,inactive,inactive,inactive and 24.6 µM (active)
O=c1nc(O)n(Cl)c(=O)n1Cl,inactive,inactive,inactive,inactive,inactive,,9.16% (inactive) and 1.98% (inactive) and 3.37% (inactive),inactive,inactive,inactive,inactive
CCCCCCCCCCCCCC[P+](CCCCCC)(CCCCCC)CCCCCC,11 µM (active) and 17.5 µM (active) and inactive,inactive,inactive,16 µM (active) and 28.6 µM (active) and 4 µM (active),,,,9.82 µM (active) and 19.7 µM (active) and inactive,3.91 µM (active) and 2.47 µM (active) and 1.95 µM (active),inactive,11 µM (active) and 22.1 µM (active) and inactive
O=S(=O)(O)O,inactive,inactive,inactive,inactive,,,,inactive,inactive,inactive,inactive
CCCCCCCCCCCCOS(=O)(=O)O,48.3 µM (active) and inactive,inactive,inactive,inactive,,,,inactive,inactive,inactive,inactive
CCOP(=S)(OCC)Oc1ccc2c(C)c(Cl)c(=O)oc2c1,inactive,inactive,inactive,inactive,inactive,25.6% (active),-10.9% (inactive) and -28.3% (inactive),inactive,12.4 µM (active) and 43.6 µM (active) and inactive,inactive,inactive
O=c1[nH]c(=O)n(Cl)c(=O)n1Cl,inactive,inactive,inactive,inactive,inactive,,2.32% (inactive) and 2.59% (inactive) and 1.02% (inactive),inactive,inactive,inactive,inactive
CCCCn1cc[n+](C)c1,inactive,inactive,inactive,inactive,,,,inactive,inactive,inactive,inactive and 35.2 µM (active)
COCC(=O)N(c1c(C)cccc1C)C(C)C(=O)OC (configuration not stated),inactive,inactive,inactive,inactive,inactive,5.38% (inactive),1.31% (inactive) and 1.04% (inactive),inactive,inactive,inactive,inactive
CCC[N+]1(C)CCCC1,inactive,inactive,inactive,inactive,,,,inactive,inactive,inactive,inactive and 34.9 µM (active)
